# Data taken from PubChem BioAssay (NCI).
# Compounds without any hit were thinned out: in the full panel of roughly 83,000, 20% have a hit.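 Each cell line was grown in a 96-well plate and treated with one concentration of compound for 48 hours. Values below 10 were considered active.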 Unmarked numbers belong to inactive results. Calls of active or inactive are those of the source.
# Key:
# Experiment in all cases: NCI-60 one-dose screen, 48 h (100 = growth as untreated, 0 = no growth, -100 = all killed)
# Details in all cases: 10 µM unless noted
# NCI-H23 lung = system: NCI-H23 lung
# NCI-H226 lung = system: NCI-H226 lung
# NCI-H322M lung = system: NCI-H322M lung
# HOP-62 NSCLC = system: HOP-62 NSCLC
# NCI-H460 lung = system: NCI-H460 lung
# HOP-92 NSCLC = system: HOP-92 NSCLC
# NCI-H522 lung = system: NCI-H522 lung
# A549/ATCC NSCLC = system: A549/ATCC NSCLC
# 786-0 renal = system: 786-0 renal
# COLO 205 colon = system: COLO 205 colon
# DU-145 prostate = system: DU-145 prostate
# K-562 leukemia = system: K-562 leukemia
# MDA-MB-231 breast = system: MDA-MB-231 breast
# RXF 393 renal = system: RXF 393 renal
# SF-268 CNS = system: SF-268 CNS
# SF-295 CNS = system: SF-295 CNS
# SF-539 CNS = system: SF-539 CNS
# UACC-257 melanoma = system: UACC-257 melanoma
# M14 melanoma = system: M14 melanoma
# MALME-3M melanoma = system: MALME-3M melanoma
SMILES,growth (NCI-H23 lung),growth (NCI-H226 lung),growth (NCI-H322M lung),growth (HOP-62 NSCLC),growth (NCI-H460 lung),growth (HOP-92 NSCLC),growth (NCI-H522 lung),growth (A549/ATCC NSCLC),growth (786-0 renal),growth (COLO 205 colon),growth (DU-145 prostate),growth (K-562 leukemia),growth (MDA-MB-231 breast),growth (RXF 393 renal),growth (SF-268 CNS),growth (SF-295 CNS),growth (SF-539 CNS),growth (UACC-257 melanoma),growth (M14 melanoma),growth (MALME-3M melanoma)
CCOC(=O)c1ccc2c(c1)[n+](=O)c(C(=O)C1CCCS1)c(C(F)(F)F)n2[O-] (stereo not drawn),-87% (active),-54.9% (active),-87.6% (active),-90.6% (active),-73.7% (active),-83.6% (active),-83.3% (active),-94.9% (active),-92.3% (active),-84.8% (active),-96.5% (active),-52.6% (active),-76.8% (active),-92.3% (active),-89.6% (active),-88% (active),-83.8% (active),-90.4% (active),-96.6% (active),
O=C(/C=C/c1cccc(O)c1)c1ccccc1O,86.8%,98.2%,98.4%,94.4%,88.2%,68.6%,-37.3% (active),96.6%,103%,104%,83.2%,80%,80.3%,89.9%,94.2%,98.6%,102%,86.8%,96.4%,
Cc1cccc2c1NC(=O)[C@@]21[C@H](C(=O)c2ccccc2)[C@]2(C(=O)Nc3ccccc32)[C@H]2CCCN21,38.4% [100 µM],13% [100 µM],48.8% [100 µM],4.33% [100 µM] (active),12.3% [100 µM],-25.2% [100 µM] (active),17% [100 µM],15% [100 µM],15.3% [100 µM],33.1% [100 µM],40% [100 µM],30.4% [100 µM],14.5% [100 µM],-23.9% [100 µM] (active),34.3% [100 µM],23.7% [100 µM],6.13% [100 µM] (active),,46.1% [100 µM],
COc1cccc2c1C(=O)c1c(O)c3c(c(O)c1C2=O)C[C@@](O)(C(=O)CO)C[C@@H]3OC1C[C@H](N)[C@H](O)[C@H](C)O1 (stereo partly drawn),-33.5% (active),-40.5% (active),-2.94% (active),-29.2% (active),0.418% (active),-26.2% (active),-61.1% (active),8.81% (active),6.46% (active),-81.6% (active),3.11% (active),-2.21% (active),-9.32% (active),,-31.7% (active),-22.4% (active),-29.8% (active),-35% (active),-71.6% (active),-57.6% (active)
Oc1cccc2oc(=S)[nH]c12,104%,106%,128%,104%,116%,102%,101%,107%,106%,117%,118%,118%,99.1%,112%,111%,118%,88.8%,114%,111%,
O=C(O)c1cccc2c1Cc1cc([N+](=O)[O-])ccc1-2,103%,100%,109%,105%,110%,82%,103%,107%,108%,107%,109%,108%,102%,118%,104%,115%,93%,109%,110%,
Cc1c(C)c2c(c(C)c1NC(=O)CCCCCCC(=O)O)CCC(C)(CCCC(C)CCCC(C)CCCC(C)C)O2 (stereo not drawn),85.7%,95.2%,91.7%,109%,69.7%,82%,52%,20.4%,75.2%,98.4%,86.1%,39.2%,101%,98.9%,78.3%,71.4%,89.9%,95.2%,82.7%,
N=c1ccc2nc3c(cc(N)c4ccccc43)oc-2c1,-80.4% (active),-61.3% (active),-34.2% (active),-97.7% (active),-77.3% (active),21.7%,-70.1% (active),-44% (active),-90.7% (active),-100% (active),-100% (active),-67.3% (active),-52.8% (active),,-59.2% (active),-69.8% (active),-98.9% (active),-91.5% (active),-100% (active),-91.5% (active)
CCN(CC)CCCCCNc1cc(OC(=O)c2ccccc2)cc2cccnc12,92%,118%,102%,98.7%,163%,99.1%,124%,122%,100%,17.3%,111%,23.8%,88.2%,,93.2%,110%,150%,120%,101%,95.3%
Cn1cc(-c2nc(-c3c[nH]c4ncccc34)cs2)c2cc(Cl)ccc21,69.5%,81.8%,47.8%,86%,47%,40.4%,52.2%,43%,46.2%,80.2%,54.4%,9.43% (active),55.3%,63.4%,65.4%,24.4%,71.7%,56%,,
Brc1ccc2[nH]cc(-c3nc(-c4c[nH]c5ncccc45)cs3)c2c1,47%,62.4%,42%,56.6%,15.7%,47.9%,25%,22.9%,10.4%,18.5%,39.8%,4.74% (active),24.9%,21.8%,59%,5.5% (active),50.9%,-6.38% (active),8.64% (active),
CC(=O)Nc1cc(F)cc(C(F)(F)F)c1Cl,92.2%,91%,98.7%,99.3%,98.6%,93.7%,100%,103%,94.3%,,108%,112%,110%,89.4%,98.2%,102%,97.6%,103%,99.2%,100%
CC(=O)OCCCCCCn1c2ccccc2c2c3c(c4c5ccccc5n(C)c4c21)C(=O)N(O)C3=O,68%,63.7%,77.4%,58.7%,48.1%,101%,50.4%,94.5%,88%,,89.9%,59.7%,64.5%,100%,70.2%,91.5%,94.3%,,65.4%,115%
COc1cc(OC)c2c(c1)c1nc3cc(C)c(C)cc3nc1n2CCN(C)C,91.3%,90.5%,87.1%,79.4%,84.8%,81.7%,79.2%,80.4%,83.9%,,90.2%,78.3%,79.5%,96.2%,93.7%,90.2%,86%,94.9%,84.2%,80.9%
c1ccc(-c2nc(Nc3ccc(-c4nc5ccccc5[nH]4)cc3)nc(N3CCOCC3)n2)cc1,-59.1% (active),-19.3% (active),-0.466% (active),-64.5% (active),-67.3% (active),-66.3% (active),-68.2% (active),-68.4% (active),-88.9% (active),,-27.8% (active),-30.1% (active),-63.3% (active),-75.1% (active),-43.4% (active),-76.4% (active),-76.8% (active),,-80.7% (active),-77.3% (active)
O=C(O)/C(=C/c1ccc(O)cc1)c1ccccc1,93.9%,100%,100%,88.8%,108%,83.1%,95%,93%,92.2%,,97.9%,104%,103%,70.6%,95.8%,105%,122%,90.3%,97.5%,94.5%
Cc1cc(Nc2ccc(F)cc2)nc(N2CCN(c3ccnc4cc(Cl)ccc34)CC2)n1,28.9%,57.5%,46.8%,59.8%,11.6%,-7.85% (active),17.4%,29.8%,23.5%,,35%,6.26% (active),37.9%,38.9%,36.2%,,14%,38.3%,12.9%,12.7%
